# Measured values taken from PubChem BioAssay AID434958 (Southern Research Specialized Biocontainment Screening …, 2010).
# About 400 (33%) of roughly 1,200 compounds were called active. A selection follows. Results with a measured potency or affinity are listed apart. A number with no mark means an inactive call. How the calls were made is not given here.
# Test: mammalian cell cytotoxicity, dose response, cytotoxicity control (AID 434958);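 further: cells exposed to compound for 72 hours before readout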
# Conditions: cytotoxicity counter-screen; series mostly up to 40 µM; viability: at the top concentration
row,Compound,viability
1,CCCC(=O)Nc1nc(-c2ccccc2)ns1,96.2%
2,Cc1ccc(C)c(S(=O)(=O)N2CCN(CC(=O)NC(C)c3ccccc3)CC2)c1 (centres undefined),91.4%
3,O=c1oc(-c2ccccc2F)nc2scc(-c3ccccc3)c12,94.1%
4,Cc1ccc(C2=NN(C(=O)CN3C(=O)c4ccccc4S3(=O)=O)C(c3ccco3)C2)cc1 (centres undefined),82.9%
5,COCCOC(=O)c1c(C)oc2ccc(OCc3cc(C(=O)OC)oc3C)cc12,90.5%
6,Cc1sc2nc(C(C)Nc3ccccc3N3CCOCC3)[nH]c(=O)c2c1C (centres undefined),88.9%
7,CCCc1cc(NC(=O)COC(=O)c2nccnc2N)n(-c2ccccc2)n1,102%
8,CC(C)CCN1CC(O)=C(c2nc3ccccc3[nH]2)C1=N,84.1%
9,O=C(Nc1nc(-c2ccc3c(c2)OCCO3)cs1)c1ccc(S(=O)(=O)N2CCCCC2)cc1,91.1%
10,O=C(Nc1nnc(-c2ccc3c(c2)OCCO3)o1)C1CCCCC1,89.3%
11,CCSc1nnc(NC(=O)CSc2nccn2-c2cccc(C)c2)s1,102%
12,Cc1c(C(=O)NCCC2=CCCCC2)sc2ncnc(N3CCCCC3C)c12 (centres undefined),82.1%
13,Cc1cc(C)c(NC(=O)CC(C)(C)C)c(Cl)c1,96.5%
14,COc1ccc(OC)c(NC(=O)CS(=O)(=O)c2ccccc2)c1,96.5%
15,Cc1ccc(OCC(=O)Nc2ccc(-c3nc4ncccc4o3)cc2)c(C)c1,103%
16,Cc1cc(C)c2oc(-c3ccc(Cl)c(NC(=O)c4ccc(C#N)cc4F)c3)nc2c1,86.5%
17,CCc1ccc(NC(=S)Nc2ccc3cn[nH]c3c2)cc1,101%
18,O=C(COC(=O)c1ccc(Cl)cc1[N+](=O)[O-])NNC(=O)c1cccs1,107%
19,NC(=S)N/N=C/c1ccc([N+](=O)[O-])cc1,106%
20,NNC(=S)NC1CC2CC1C1C=CCC21 (centres undefined),91.1%
21,CCc1nc2scc(-c3cccs3)c2c(=O)o1,111%
22,Cc1c(-c2ccncc2)oc2ccc(Br)cc2c1=O,95.4%
23,Cc1ccc2c(Cl)cc(Cl)c(OCc3c(C)noc3C)c2n1,94.7%

row,Compound,viability
1,O=C(N/N=C/c1ccc(OC(=O)c2ccc3c(c2)OCO3)cc1)c1cncc(Br)c1,97.2%
2,Cc1ccc(/C=N\NC(=O)c2csnn2)cc1,95.1%
3,Cc1cccc(C)c1NC(=O)C1CC2CCC1C2 (centres undefined),100%
4,COC(=O)c1c(NC(=O)c2ccc(C)cc2)csc1C,94.8%
5,Cc1ccc(C)c(N2CCN(CC3CC=CCC3)CC2)c1 (centres undefined),97.1%
6,Cc1cc(Br)ccc1NC(=O)c1ccccc1-c1ccccc1,90.7%
7,O=C(COC(=O)C1CC1)NCc1ccccc1Cl,109%
8,Cc1ccc(C2=N/C(=C\c3cccc(F)c3)C(=O)O2)cc1,93.8%
9,COC(=O)c1sc(-c2ccc(C(C)(C)C)cc2)cc1NC(=O)CCC(=O)O,84.9%
10,O=C(COc1ccc(Cl)cc1)OCC(=O)N1CCCCCC1,99.3%
11,Cc1ccc(C)c(-n2c(-c3ccco3)n[nH]c2=S)c1,105%
12,O=C(NN1C(=O)c2cc(Br)ccc2NC1c1ccccc1Cl)c1ccncc1 (centres undefined),85.9%
13,CCOc1ccc(-c2nnc(-c3ccc(OC)cc3)o2)cc1,91.7%
14,COc1ccc2cc(C3=CCCCC3)ncc2c1,97.6%
15,COc1cccc(/C=C/c2[nH]c(=O)[nH]c(=O)c2[N+](=O)[O-])c1O,108%
16,COc1ccc(-c2cc(C(N)=O)nc(N3CCCCCC3)n2)cc1,95.8%
17,COc1ccccc1C(=O)Nc1sc2c(c1C(=O)NCc1ccco1)CCCC2,84.7%
18,O=c1oc(-c2cccs2)nc2sc3c(c12)CCCC3,96.4%
19,CC(C(=O)Nc1sc2c(c1C(=O)NCc1ccco1)CCCC2)N1C(=O)c2ccccc2C1=O (centres undefined),81.9%
20,O=C(Cn1cnc2sc3c(c2c1=O)CCCC3)NCC(=O)Nc1ccccc1F,106%
21,N#Cc1cc2c(nc1SCC(=O)Nc1sc3c(c1C#N)CCC3)CCCC2,88.3%
22,O=c1oc(-c2ccco2)nc2sc3c(c12)CCCCC3,98.2%
23,CCOc1nnnc2c1sc1nc(N3CCOCC3)c3c(c12)CCCC3,86.5%

row,Compound,viability
1,Fc1ccc(C2Nc3cccc4cccc(c34)N2)cc1,87%
2,CCC(CC)C(=O)Nc1ccc(Sc2ccc([N+](=O)[O-])cc2)cc1,85.5%
3,Cc1nc(S/C(=C\c2ccc(OCc3ccccc3Cl)cc2)C(=O)O)n[nH]1,86.2%
4,CCn1nnnc1SCC(=O)c1ccc(C)cc1C,105%
5,CSc1ccccc1C(=O)Nc1ccc2c(c1)OCCO2,86.6%
6,O=C(NN=C1CCCC1)c1cccs1,97.9%
7,CC(C)OCc1c(C(=O)Nc2nccs2)oc2ccccc12,84.7%
8,COc1ccc(/C=N/Nc2nc(-c3ccc(C)cc3)c(NC(C)=O)s2)cc1OC,85.2%
9,COc1ccc(-c2cc(C(F)F)nc(-n3nc(C)cc3C)n2)cc1,109%
10,Cc1onc(-c2c(Cl)cccc2Cl)c1/C(N)=N/OC(=O)C1CC1,104%
11,CCOc1ccc2cc(S(=O)(=O)N3CCCCC3)ccc2c1,90.6%
12,COc1cccc(-n2c([S-])c(C(=O)Nc3ccc(S(=O)(=O)N4CCOCC4)cc3)[n+]3cc(C(N)=O)ccc23)c1,93.7%
13,S=C(Nc1ccc(Cl)cc1)c1nc2ccccc2s1,98.3%
14,COc1ccc(NC(=O)CSc2nncn2C)c([N+](=O)[O-])c1,97%
15,O=C(/C=C/c1ccccc1)NC1CC2CCC1C2 (centres undefined),103%
16,CC1(c2ccc([N+](=O)[O-])cc2)NC(=O)N(CC(=O)c2ccc3c(c2)OCO3)C1=O (centres undefined),96.8%
17,O=C(CSc1n[nH]c(=O)n1C1CC1)c1ccc2c(c1)OCCO2,94.2%
18,O=S(=O)(Nc1ccccc1)c1ccc2c(c1)CCO2,93.8%
19,Cc1ccc(-c2nc3[nH]c(=O)cc(NC(=O)C(C)C)n3n2)cc1,112%
20,COCCNC(=S)N/N=C(\C)c1cccc(OC)c1,94.5%
21,CCOCC(=O)Nc1ccc(F)c(F)c1,98.5%
22,O=C(CC12CC3CC(CC(C3)C1)C2)NCc1ccc(F)cc1,94%
23,O=c1c2c(nc3n1CCCCC3)sc1c(O)c(Br)ccc12,89.9%

row,Compound,viability
1,COc1ccc(-c2csc(/C=C/c3ccc4c(c3)OCO4)n2)cc1OC,103%
2,COc1cc(NC(=O)c2ccc(Cl)cc2)c(OC)cc1NC(=O)CN1CCOCC1,94.5%
3,CN(C)S(=O)(=O)c1ccc(NC(=O)c2cc3ccccc3o2)cc1,94.6%
4,Cc1ccccc1NC(=O)c1ccc(CN(c2ccccc2)S(=O)(=O)c2ccccc2)cc1,86.9%
5,CNC(=O)Nc1cccc(-c2cc(-c3c(Cl)cccc3Cl)no2)c1,84.4%
6,O=c1oc(-c2ccccc2)nc2sc3c(c12)CCC3,96.8%
7,C=CCn1cc(C(=O)NCCCOC)c(=O)c2cc(S(=O)(=O)N(CC)CC)ccc21,90.7%
8,CC(OC(=O)c1ccc([N+](=O)[O-])o1)C(=O)NC1CCCCC1C (centres undefined),90.8%
9,C#CCOc1c(Cl)cc(/C=N/NC(N)=S)cc1OCC,96.7%
10,BrC(=C\c1ccccc1)/C=N/N1CCN(c2ccccn2)CC1,104%
11,Cc1ccc(C(=O)N2CCC3(CC2)Oc2ccc(F)cc2C(=O)C32CC(c3cccnc3)=NO2)s1 (centres undefined),98.1%
12,O=C(Nc1c2c(nc3ccccc13)CCCC2)c1ccccc1F,108%
13,COc1ccc(C(=O)Nc2ccc3nc(N4CCCCC4)cc(C)c3c2)c(OC)c1,94.4%
14,COc1ccc(-c2sc3cc(OC)c(OC)cc3c2C#CCCO)cc1,89.1%
15,CCN(CC(=O)Nc1ccccc1OC)C(=O)c1cc(S(=O)(=O)N2CCCCCC2)ccc1OC,95.8%
16,C/C(=N\NC(=S)NCc1ccccc1)c1cccc(Br)c1,95.1%
17,O=C(COc1cccc2cccnc12)N/N=C/c1ccc(O)cc1,95.2%
18,O=C(Cc1cccc2ccccc12)N/N=C/c1ccc(O)c([N+](=O)[O-])c1,99.7%
19,CN(C)c1ccc(S(=O)(=O)NCC(=O)OCC(=O)Nc2cccc(Cl)c2)cc1[N+](=O)[O-],96.4%
20,O=C(NCc1nc2ncc(Br)cc2[nH]1)c1ccccc1,94.1%
